# ALDH1A1 block = inhibitors of human aldehyde dehydrogenase 1A1; Purified ALDH1A1, NADH fluorescence, propionaldehyde substrate; 220,000 compounds, 7.3% hits; AID 1030; Potency, µM (series often up to 75.3 µM), for the others: at the top dose activity, negative = inhibition, hits mostly inhibitors; P00352;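 also: plate controls were no enzyme wells and a reference inhibitor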
# Target sequence (P00352 whole entry, looked up): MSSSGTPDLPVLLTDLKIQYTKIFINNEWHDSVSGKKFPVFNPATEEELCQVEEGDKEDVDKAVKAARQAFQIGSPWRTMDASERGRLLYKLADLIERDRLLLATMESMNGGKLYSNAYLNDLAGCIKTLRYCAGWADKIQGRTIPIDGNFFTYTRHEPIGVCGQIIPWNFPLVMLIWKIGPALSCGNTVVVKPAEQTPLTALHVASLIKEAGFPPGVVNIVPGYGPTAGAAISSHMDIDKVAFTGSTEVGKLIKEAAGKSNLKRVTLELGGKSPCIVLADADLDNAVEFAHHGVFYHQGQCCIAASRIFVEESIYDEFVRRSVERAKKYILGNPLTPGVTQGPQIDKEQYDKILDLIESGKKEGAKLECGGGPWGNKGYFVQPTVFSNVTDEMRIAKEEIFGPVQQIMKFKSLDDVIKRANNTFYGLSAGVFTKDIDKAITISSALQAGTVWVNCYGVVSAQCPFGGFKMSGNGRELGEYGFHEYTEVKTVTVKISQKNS
# KinaseGlo FLuc = Kinase-Glo luciferase inhibition (counter-screen); Kinase-Glo luciferase, ATP luminescence, 8 min; Potency, µM (highest dose often 38.3 µM), inactives show at the top dose activity change, negative = inhibition, hits mostly inhibitors; 200,000 compounds, 0.28% hits; AID 1379; active = well fitted curve in the direction sought with a large enough effect; inconclusive = small, poorly fitted or top-dose-only effect, or another doubt; inactive = no such curve, though single readings can be large; an effect the other way counts as inactive or inconclusive; also: nearly all actives have a fitted effect of over 60% in size
#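 Recombinant Kinase-Glo luciferase, 10 uM ATP (linear range), luciferin; imidazole pH 7.2 / KCl / MgCl2 / Tween / BSA buffer; 8 min RT; luminescence.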
# IMPase Li inh = cell-permeable IMPase inhibitors with lithium potentiation; CHO-M1 cells, IP1 TR-FRET (IP-One), carbachol + lithium; Potency, µM (top dose mostly 59.4 µM), for the others: at the highest dose activity, negative = IMPase inhibition, most hits filed as inhibitors; 210,000 compounds, 0.35% hits; AID 1457; active = well fitted curve in the direction sought with a large enough effect; inconclusive = small, poorly fitted or top-dose-only effect, or another doubt; inactive = no such curve, though single readings can be large; an effect the other way counts as inactive or inconclusive;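 also: IP1 builds up when IMPase is blocked and the TR-FRET signal falls; plate controls were basal vehicle for no effect and high inhibitor control for full effect; nearly all actives have a fitted effect of over 50% in size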
#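 IP1 accumulation measured by competitive TR-FRET in lysed CHO-M1 cells after 30 min compound exposure at 37C, with a small lithium addition to potentiate weak responses. Hill-equation AC50 from ratio and donor-channel data.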
# Lamin A splicing = modulators of lamin A splicing | Potency, µM (doses to about 46.1 µM), for the others: at the top dose ratio change, negative = inhibition, hits mostly inhibitors | HeLa LMNA splicing GFP/RFP minigene ratio, 48 h | 200,000 compounds, 0.01% hits | AID 1487; active = well fitted inhibition curve with a large enough effect in the signal ratio, with a control signal flat, not every such curve was filed as active; inconclusive = small, poorly fitted or top-dose-only effect, or effect the other way, or a change in a side signal; the % refers to the signal ratio
#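 Read-out is the ratio of GFP to DsRed2 object intensity, acquired by 488 nm laser-scanning cytometry on HeLa lamin A-EGFP minigene reporter cells. Compound incubation 48 hrs at 37 °C in Opti-MEM with 2% FBS; DMSO 0.5% final.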
# HPGD block = inhibitors of human 15-hydroxyprostaglandin dehydrogenase (HPGD). P15428. purified HPGD, NADH fluorescence kinetic, PGE2 substrate. Potency, µM, for inactives: at the highest dose activity change, negative = inhibition, hits mostly inhibitors. 150,000 compounds, 4.3% hits. AID 894
# Target sequence (P15428 whole entry, looked up): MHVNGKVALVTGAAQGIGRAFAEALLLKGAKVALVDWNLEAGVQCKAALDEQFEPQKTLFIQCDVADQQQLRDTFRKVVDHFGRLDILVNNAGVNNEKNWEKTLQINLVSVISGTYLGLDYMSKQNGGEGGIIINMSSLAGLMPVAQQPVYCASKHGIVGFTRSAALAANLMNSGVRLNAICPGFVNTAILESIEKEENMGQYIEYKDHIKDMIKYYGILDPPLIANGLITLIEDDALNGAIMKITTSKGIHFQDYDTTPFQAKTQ
#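 NADH formation kinetics: reaction with 30 uM PGE2 and 1 mM NAD+ (final), 20 nM enzyme, Tris-HCl pH 8 with Tween 20, after 15 min compound preincubation at room temperature. Fluorescence change, last versus first of five reads.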
# An asterisk follows results filed as active; ? = inconclusive; . = not tested or not shown; ! = not confirmed by another sample; [ ] = remark or other dose. Rows were chosen to be rich in hits. Some 9% of all compounds tested hit in one or more screens of this group. Unless noted, calls follow the shape of the dose curve; as a rule, active = well fitted inhibition curve with a large enough effect (not every such curve was filed as active); inconclusive = small, poorly fitted or top-dose-only effect, or another doubt; inactive = no such curve, though single readings can be large or run the other way. Unless noted, % is scaled to controls: 0 for no effect and ±100 for the full control effect; potency is read from the fitted curve at half-maximal effect.
SMILES,ALDH1A1 block,KinaseGlo FLuc,IMPase Li inh,Lamin A splicing,HPGD block
C=C(C)CN1C(=O)C(O)(CC(=O)c2ccc3c(c2)OCCO3)c2ccccc21 (stereo unspecified),11.2µM*,2.8%,3.7%[38.3 µM],3.2%,-5.4%
COC(=O)c1ccc(N2C(=O)CC(N3CCC(O)(c4ccc(Br)cc4)CC3)C2=O)cc1 (stereo unspecified),3.16µM*,-3.3%,37.0%[38.3 µM],18.2%,-9.0%
CCN1CCN(S(=O)(=O)c2ccc(Cl)nc2)CC1,25.1µM*,-1.6%,15.5%[38.3 µM],3.9%,-2.3%
CC(C)(C)OOC(C)(C)C,-4.1%,.,8.6%,.,-6.9%
O=C(OC1Cc2c(O)cc(O)cc2OC1c1cc(O)c(O)c(O)c1)c1cc(O)c(O)c(O)c1 (stereo unspecified),?,-3.1%,-14.2%,-17.8%,14.1µM*
CC(C)=CCCC1(C)C=Cc2c(O)c3c(c(CC=C(C)C)c2O1)OC12C(CC4CC1C(C)(C)OC2(C/C=C(/C)C(=O)O)C4O)C3=O (stereo unspecified),?,-7.9%,22.9%,.,-19.5%
CCN1CCN(c2ccc(N)cc2)CC1,-12.9%,-2.8%,11.8%,-13.6%[46 µM],.
CN1CC(C(=O)c2ccc(Cl)cc2)C(c2ccc(N(C)C)cc2)C1 (stereo unspecified),10µM*,-2.5%,15.8%,.,.
CCCCC(=O)N/N=C/c1c(O)n(C2CC2)c(=S)[nH]c1=O,-10.8%,-3.1%,2.4%,-11.8%,-4.8%
C=Cc1ccccc1,?,.,8.1%,.,-4.0%
CN1C(=O)C(=Cc2ccc(N3CCCCCC3)o2)C(=O)N(C)C1=S,?,-13.1%,8.5%[38.3 µM],7.6%,-14.7%
CCC(=Nc1cc(OC)ccc1OC)c1c(O)[nH]c(=O)[nH]c1=O,?,-4.0%,2.2%[38.3 µM],?,25.1µM*
CC(n1cc(C[C@H](N)C(=O)O)c2ccccc21)n1cc(C[C@H](N)C(=O)O)c2ccccc21,?,.,-5.5%,.,.
CCc1cccc(CC)c1N(COC)C(=O)CCl,3.4%,0.4%,-10.5%,-5.4%,-3.5%
COC(C)(C)C,17.8µM*,.,6.8%,.,-2.5%
Cn1c(=O)c2[nH]cnc2n(C)c1=O.[CH2-][C@H](Cc1cccc2cc(C(=O)O)c(=O)oc12)OC.[Hg].[OH-],3.16µM*,-0.7%[7.66 µM],2.8%,.,3.98µM*
CC1=C2C(=O)[C@@H]3[C@@H](CC=C4C[C@@H](O)CC[C@@]43C)[C@H]2CC[C@@]12O[C@H]1C[C@H](C)CN[C@H]1[C@@H]2C,4.8%[13.5 µM],0.3%[7.66 µM],-4.6%,.,-6.0%
O=C1NC(=O)C(=Cc2ccccc2Oc2ccc(F)cc2)C(=O)N1,?,-0.8%,-6.2%,.,.
Cc1cccc(N)c1C,-5.0%,.,-0.8%,.,-11.4%
CC1CCCN(C(=O)CCl)C1 (stereo unspecified),0.631µM*,0.7%,2.7%,?,-6.0%
CCC(C)n1c(O)c(/C=N/NC(=O)c2ccncc2)c(=O)[nH]c1=S (stereo unspecified),-5.4%,1.2%,-3.8%,-0.2%,-14.6%
COC1C(O)C(C)O[C@@H](OC2CC[C@@]3(C)C4CC[C@]5(C)C(C6=CC(=O)OC6)CC[C@@]5(O)C4CC[C@@H]3C2)C1O (stereo partly specified),3.8%,-3.1%,0.1%,?,-0.5%
COC(=O)NC(=S)Nc1ccccc1NC(=S)NC(=O)OC,10µM*,-0.5%,-5.0%,?,-14.7%
CNC(C)[C@H](O)c1ccccc1 (stereo partly specified),7.0%,-8.3%,14.5%,.,-2.4%
COc1ccc(C(C)=O)cc1COC(=O)c1ccc2ccccc2n1,14.1µM*,7.3%,24.9%,16.4%[46 µM],.
SMILES,ALDH1A1 block,KinaseGlo FLuc,IMPase Li inh,Lamin A splicing,HPGD block
O=C(c1ccc(N2CCCCCC2)c([N+](=O)[O-])c1)N1CCC2(CC1)OCCO2,11.2µM*,2.5%,-3.5%,13.2%[46 µM],.
N#CC(c1ccc(O)cc1)N1CCCCC1 (stereo unspecified),4.47µM*,-2.2%,26.2%[38.3 µM],4.4%,-17.0%
CCOC(=O)CBr,?,.,2.8%,.,-11.8%
COc1c2ccoc2cc2oc(=O)ccc12,20µM*,-0.4%,11.7%,.,-0.7%
O=C(CN1C(=O)CN=C(c2ccccc2Cl)c2cc(Cl)ccc21)NCc1ccco1,6.6%,-3.4%,8.3%[38.3 µM],12.4%,4.3%
CC1=CC(=O)c2c(O)cccc2C1=O,15.8µM*,-0.9%,33.1%,.,25.1µM*!
O=c1[nH]c(=S)n(C2CC2)c(O)c1/C=N/Nc1cccc2ccccc12,2.51µM*,.,.,-9.8%,.
Cc1ccsc1C(=O)C1CCCN(Cc2ccccc2O)C1 (stereo unspecified),-1.8%,1.2%,12.1%,?,.
COc1ccc(NC(=O)N2CC3(CCN(C(=O)Oc4ccccc4)CC3)C2)cc1,?,-4.1%,4.6%,.,?
O=C1NC(=O)C(=C/C=C/c2coc3ccc(Br)cc3c2=O)C(=O)N1,3.16µM*,.,.,9.2%[46 µM],.
C[C@@H](COc1ccccc1)N(CCCl)Cc1ccccc1,5.3%[20.9 µM],4.5%[17.1 µM],14.5%,-7.3%,1.8%
O=S1(=O)N(CCN2CC=C(c3c[nH]c4cc(F)ccc34)CC2)c2cccc3c2N1CCC3,25.1µM*,-2.3%,12.9%,?,-19.7%
C=CCn1c(O)c(C(CC)=Nc2cc(OC)ccc2OC)c(=O)[nH]c1=O,?,1.7%,25.1%[38.3 µM],-9.1%,-28.9%
CCN1C[C@]2(C)CC[C@H](OC)[C@@]34[C@H]1C1(OCO[C@@]15C[C@H](OC)C1C[C@]3(O)C5[C@H]1OC)[C@@H](O)[C@H]24,2.4%,-2.6%,6.8%,.,1.5%
CC(=O)OC1CCC2(C)C3=C(CCC2C1(C)C)[C@@]1(C)CCC(C(C)CCC=C(C)C)[C@@]1(C)CC3 (stereo partly specified),3.6%,-9.6%,22.1%,.,-0.8%
CCN(CCNc1ccc([N+](=O)[O-])c2cccnc12)S(=O)(=O)c1ccc(Cl)cc1,2.82µM*,-1.4%,5.4%[38.3 µM],5.5%,-11.3%
CN(C)c1ccc(C=C2C(=O)NC(=S)NC2=O)cc1[N+](=O)[O-],11.2µM*,-4.8%,10.6%,5.2%[46 µM],.
CCN1C(=O)C(=Cc2ccc(C)s2)C(=O)N(CC)C1=S,7.08µM*,-8.7%,-3.8%,?,8.91µM*
O=c1[nH]c(=O)n(CC2CCCO2)c(O)c1/C=C1\C=Nc2ccccc21 (stereo unspecified),14.1µM*,-0.8%,0.2%,-14.3%,-24.2%
CN1Cc2c(ccc3c2OCO3)[C@@H]2[C@@H](O)Cc3cc4c(cc3[C@@H]21)OCO4,?,-0.4%[17.1 µM],-3.1%,?,-2.2%
C=CCOCC1CO1 (stereo unspecified),?,.,?,.,-9.6%
CC(=O)CCc1ccccc1,25.1µM*,.,-7.7%,.,-11.5%
CCN(N=O)C(N)=O,-13.3%,.,-20.2%,.,-2.4%
CC[C@@H](CO)NC(=O)[C@H]1C=C2c3cccc4c3c(cn4C)C[C@H]2N(C)C1,?,-3.5%,-4.4%,-13.4%,?
N#CC(C#N)=Cc1ccc(-c2ccccc2F)o1,8.91µM*,-4.4%,-11.2%,-10.2%,-2.5%
O=C(O)c1cc(N=Nc2ccc([As](=O)(O)O)cc2)ccc1O,2.3%[13.5 µM],0.2%[7.66 µM],-4.3%,.,-11.9%
